In the library only some 1.2% were active in any assay of this set; here they are far more common.
FadD28 binding: M. tuberculosis FadD28 bisubstrate binding inhibition; FadD28 bisubstrate probe binding, fluorescence polarization; inhibition, % at 12.5 µM; actives 0.22% (n = 360,000); in the data active = inhibition above about 8.5%, passing the limit was not always enough
PrP 5UTR inh: suppresses PrP 5' UTR mRNA reporter expression | cell-based PrP 5' UTR mRNA reporter, plate reader | inhibition, % (test concentration not listed) | actives 0.35% (n = 340,000) | AID 488862; in the data active = inhibition above about 52%; note: 0 = median of the neutral control wells
Rv3671c protease: Rv3671c (M. tuberculosis) protease inhibition | P9WHR9 | inhibition, % at 5.96 µM | actives 0.048% (n = 320,000) | AID 2606; in the data active = inhibition above about 38%;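 note: extracellular domain of Rv3671c used as enzyme; 0% = enzyme with DMSO and 100% = no enzyme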
SSB-PriA inh: K. pneumoniae PriA-SSBct interaction inhibition. actives 0.6% (n = 430,000). AlphaScreen SSBct-PriA binding, biotinylated peptide. inhibition, % at 33 µM; in the data active = inhibition mostly above about 37%, no sharp cut-off; inactive = mostly below about 20%;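 note: plate controls were negative control peptide for no effect and reference peptide for full effect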
PrPC TRFRET: reduces human prion protein on the cell surface; AID 720596; actives 0.43% (n = 370,000); P04156; cell surface PrPC, TR-FRET read-out; inhibition, % at 13.8 µM; in the data active = inhibition above about 24%; note: 0% = median of the test wells and 100% = reference compound wells
Mtb UGM inh: Mtb UDP-galactopyranose mutase inhibition; purified UGM, fluorescence polarization probe displacement; inhibition, % at 10 µM; actives 0.06% (n = 320,000); in the data active = inhibition above about 10%, passing the limit was not always enough
Target sequence (P9WIQ1 whole entry, looked up): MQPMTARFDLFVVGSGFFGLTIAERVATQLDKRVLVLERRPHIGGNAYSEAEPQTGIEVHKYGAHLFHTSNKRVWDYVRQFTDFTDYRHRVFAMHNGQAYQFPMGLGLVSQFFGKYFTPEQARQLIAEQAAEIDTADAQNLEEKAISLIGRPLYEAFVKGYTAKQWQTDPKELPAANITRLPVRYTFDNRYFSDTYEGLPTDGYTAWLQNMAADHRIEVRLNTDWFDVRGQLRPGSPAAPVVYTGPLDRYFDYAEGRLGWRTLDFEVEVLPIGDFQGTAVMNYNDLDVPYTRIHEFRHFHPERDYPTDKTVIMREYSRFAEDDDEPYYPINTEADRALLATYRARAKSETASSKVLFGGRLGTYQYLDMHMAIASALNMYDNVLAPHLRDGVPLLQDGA
* hit, by the source's call; · = no result given; ! = a repeat was not active.

SMILES	FadD28 binding	PrP 5UTR inh	Rv3671c protease	SSB-PriA inh	PrPC TRFRET	Mtb UGM inh
O=C1NN(c2ccc(F)c(Cl)c2)C(=O)/C1=C\c1cccc(OC(=O)c2cccs2)c1	26*	-10	7	-9	9	-1
Cc1ccc(CC(=O)Nc2nnc(-c3ccco3)o2)c(C)c1	·	·	·	41*	·	·
COc1ccc(OC)c(Nc2nc(CC(=O)NCCC3=CCCCC3)cs2)c1	·	·	·	22*	·	·
COc1ccc(CC(=O)NCc2ccc3c(c2)cc(C)n3C)cc1	0	-7	8	13	-1	-3
CC(C)Cc1nnc(NC(=O)c2cc(Cl)ccn2)s1	·	·	·	43	·	·
O=C(NNC(=O)c1ccc([N+](=O)[O-])cc1)c1ccc(NS(=O)(=O)c2cccs2)cc1	19*	-19	-7	1	-34	-2
O=C(Nc1ccccc1)OC1CCCC(NS(=O)(=O)c2cccnc2)C1 (centres undefined)	·	·	·	-12	·	·
COc1cccc2cc(C(=O)NCCn3ccnc3-c3ncccn3)oc12	·	·	·	46*	·	·
O=c1c2[nH]c3ccc(Br)cc3c2ncn1CCCn1ccnc1	-1	-18	-11	61*	-3	0
Cn1c(=O)c2cc(NC(=S)NC3CC3)ccc2n1Cc1cccc(C(F)(F)F)c1	0	·	·	·	4	·
Clc1ccc(-c2cnnc(-c3ccccn3)n2)cc1	-1	-27	11	58*	-28	0
CC1N(C)c2cccc3cccc(c23)N1C	-5	-17	-24	45*	-6	2
Cc1ccc2[nH]c(-c3cccc(N)c3)cc2c1	-6	-88	12	39*	4	-2
COc1cc2nc(N3CCN(c4cc(C)ccc4C)CC3)nc(N)c2cc1OC	-7	5	9	14	-12	-1
Cc1ccc(OC2CCN(S(C)(=O)=O)CC2)nn1	·	·	·	-14	·	·
COc1ccc(NC(=S)c2ccncc2)cc1	0	-18	0	82*!	2	-2
O=C(CSc1ccc(-c2ccccn2)nn1)N1CCCc2ccccc21	-1	42	8	62*!	-2	-3
CC[n+]1c(-c2ccccc2)c2cc(N)ccc2c2ccc(N)cc21	15*	-16	·	65	-19	·
Cc1cccnc1NC(=S)Nc1ccc(F)cc1F	-2	-33	8	-1	-1	0
C=CCOc1c(Br)cc(C=NNc2ccc(C(=O)O)cc2)cc1OCC	·	·	·	-5	·	·
O=[N+]([O-])c1cccnc1Sc1ccc(F)cc1	-2	·	-6	42*	-20	0
COc1ccc(C(=O)N2CCOC2CNC(=O)C(=O)NCCc2ccc(S(N)(=O)=O)cc2)cc1 (centres undefined)	·	·	·	-4	·	·
Cc1cc(NC(=O)CSc2nccn2-c2cccc(C)c2C)no1	-2	-137	2	-1	-1	0
Cc1cc(C)c2nc(N(CCCN(C)C)C(=O)c3ccc4c(c3)OCCO4)sc2c1	-3	-13	2	1	-9	0
CCN1CCN(Cc2ccc(NC(=O)c3ccc(C)c(NC(=O)c4nccn4C)c3)cc2C(F)(F)F)CC1	-2	12	6	-3	1	0
SMILES	FadD28 binding	PrP 5UTR inh	Rv3671c protease	SSB-PriA inh	PrPC TRFRET	Mtb UGM inh
CCOC(=O)C1CCCN(C(=O)C2COc3ccccc3O2)C1 (centres undefined)	-2	6	·	-5	-2	·
Cc1c(O)c(CN2CCCCC2)cc2c3c(c(=O)oc12)CCC3	-1	-19	-5	-7	-4	0
O=C(COc1ccccc1)N/N=C\c1ccc(OC2OC(CO)C(O)C(O)C2O)cc1 (centres undefined)	·	·	·	15	·	·
CCCCCCCCSCc1ccc(O)c2ncccc12	·	·	·	73*	·	·
COc1ccc(/C=C2/C(=O)N(Cc3ccco3)C(=O)N(C(C)C)C2=O)cc1	9.5*	-18	-22	-3	2	-2
COc1cccc(-n2ccnc2SCC(=O)Nc2cc(OC)ccc2OC)c1	-1	12	-11	46*	4	3
NC(=S)NN=Cc1ccc(-c2ccc(S(=O)(=O)Nc3ncccn3)cc2)o1	23*	-2	10	-4	-9	·
COc1cccc(NC(=O)CN(C)C(=O)c2cc3c(s2)CCCCC3)c1	13*	-21	-4	11	-2	1
O=S(=O)(c1ccccc1Cl)N1CCN(c2ncnc3c2nnn3Cc2ccccc2)CC1	·	·	·	8	·	·
COc1ccccc1-c1coc2c3c(ccc2c1=O)OCN(Cc1cccnc1)C3	·	·	·	-18	·	·
CCN(CC)CCn1c2ccccc2c(=O)c2c(O)ccc(O)c21	-1	-13	·	54*	-31	·
